Reference: the supplement of paper PMC6555819

What follows are sequences tested on VDR:RXRa (NR concentration 270 nM, RXRa partner concentration 90 nM) (assay: PBM binding z-score (relative to random genomic background probes); higher = stronger binding; sequences stand for … in GC…GCGATTGACAGCGTAGAATGAAGG).
Protocol: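 Protein-binding microarray (Agilent 4x180K custom design, double-stranded 60-nt probes: 5' GC cap, 34-nt variable region, 24-nt constant primer region; full probe sequence given). Purified or IVT nuclear receptor:RXRα heterodimers (3:1 NR:RXRα, mostly 270:90 nM) or homodimers were incubated for 1 h in PBS with 2% milk and no ligand, then detected with Alexa488 antibodies. Fluorescence from o1-orientation probes (~5 replicates averaged) was converted to z-scores against 500 random hg19 background probes. Variable regions are seed direct-repeat (DR0–DR5) sites, all their single-nucleotide variants and half-site ablations.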

Sequence | PBM binding z-score
CGTCCAAGGTCAAGGTCAGTGAAAGAGACTCGAA | 4.7
ATCTCTAGGTAACCAAGTTCAGAGAATGCCGAAC | 4.26
TAGCCTTGGTCATTGGGCCAGTATAGTACGCATC | -0.419
GGAACGAGGGCATCCGAGTTGATAGCATGGCGAT | 3.18
CCTATTTGTTGACCATAAGGGCAACCGAAGCTCG | 1.09
TCTTGTAGATCTAAGGTTAAGAAAGCCGAAGCCT | 0.651
AGAATGAGGTTACGAAAGATCAGGGAAACGCTTG | 1.52
AGTCAAAGTTCACTAGGTAACATAAGATTCAGCT | 4.14
TCTAGCAGGCCAAAGGGTCACTCAAGAGGTACGG | 3.12
CCTGCTAGGTCAGGGTCAGCTAATCTACAGTATG | 2.86
AGTCAAAGTTCATCCAGGTAACGTAAGATATGCT | 5.39
GGAACGAGGGCATTCGAGTTGATGGCATGGCGAT | 3.36
CCTACTGGGCCATCAGGTCATTGAAATCAACGTT | 1.28
CGAAGTAGGTCATTGACAGGACAGTGAATAGTAA | 2.62
ATCTCTAGGTGAGACTCAGTTCAGTGAAGAACGC | 0.863
TCTTGTAGATCAAGCAGGTTAAGGAAGCCTGAGT | -0.0838
GCGACTGGGGCAAAGCTGGTTACCATAAGGTTGG | -0.475
ATTCAAAGTTCACTAGGTAACGTAAGATTCAGCT | 3.43
TAGCCTAGGTCATTGGGCCAGTATTGTACGCATC | 2.26
TCTTGTAGCTCAAGCAGGTTAAGAAAGCCTGAGT | -0.0447

Sequence | PBM binding z-score
ATCTCTAGGTGACAAGTTCAGTGAAAGAGAGGAC | 1.63
CCGACTGGGACAAAGGTTACCATACTCAGTACGA | 1.14
GCGTACGGGTCAAAGGTTATAGCATGAATAGAAT | 5.59
CGAACTAGGTCATCCAGGACAGTGAATACATTGA | 4.73
TCATATAGGTAAACTGGTGAAAGTCCGTAAGTTA | 0.597
TCGAGTAGGTTAATCGGGGCATTCAGCCAACATA | 3.59
AGTCAAACTTCATCTAGGTAACGTAAGATATGCT | -0.0435
CCTACTGGGCCACGAAACGTCATTGATTCAGTGA | -0.697
CCGACTGGGGCATAAGCTTACCATAAGCCAGCCC | -0.79
CCTACTGGGCGAAAGGTCATTGATTCCAATGCTC | 4.43
GCTTGTAGATCAAGGTTAATAAAGACTAAGCTAA | -0.00898
CCTCGGAGGACAACAGGAGGCCAGAGCTGCCAGA | -0.504
GGAACGAGGGCCAAGTTGATAGCATCTGTCGACG | -0.379
CCTGCTAGGTCAATGGTCAGCTGAAGCAGCTCGC | 0.785
AGTCAAAGTTCATCTACGTAACGTAAGATATGCT | 4.77
TAGCCTAGGTCATTCAGGTGCCAGTATAGAAAGC | 3.1
GCAGAGAGGTGAAACGCAGGTAACTCAGGGTGGC | 0.186
CAAACTAGGTCATGGTCAAAGTCGGTTTGTGCCA | 2.18
CCTAGCAGGCCAATCAGGGTCACTCAAGGCTTGA | 3.66
TATACAGGGTCAACGGCCAGAGTACGAATGTCGA | 4.6
